Laboratory results reported in ChEMBL document CHEMBL5724796, “Tm Shift (DSF) assay results for EUbOPEN Chemogenomics Library” (2024).
Residues, ends and D or L forms follow the SMILES beside them. *: point of attachment. Cbz = O=C(OCc1ccccc1)*; Boc = CC(C)(C)OC(=O)*; CH2F = FC*

Target: Glycogen synthase kinase-3 beta (Homo sapiens) (UniProt P49841)
Conditions: Compound concentration 20.0 uM

Sequence of Glycogen synthase kinase-3 beta (Homo sapiens) (P49841 whole entry, looked up): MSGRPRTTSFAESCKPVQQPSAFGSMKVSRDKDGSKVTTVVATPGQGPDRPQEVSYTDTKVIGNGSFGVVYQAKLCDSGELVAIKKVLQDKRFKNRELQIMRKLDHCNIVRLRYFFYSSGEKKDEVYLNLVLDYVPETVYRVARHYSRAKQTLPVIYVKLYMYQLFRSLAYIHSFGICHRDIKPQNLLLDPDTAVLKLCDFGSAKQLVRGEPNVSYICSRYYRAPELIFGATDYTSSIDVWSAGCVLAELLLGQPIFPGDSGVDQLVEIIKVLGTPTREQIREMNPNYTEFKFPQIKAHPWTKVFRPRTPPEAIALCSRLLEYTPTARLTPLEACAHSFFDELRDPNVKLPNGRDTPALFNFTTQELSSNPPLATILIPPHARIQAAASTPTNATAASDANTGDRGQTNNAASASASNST

SMILES | ΔTm [°C]
CCn1c(=S)[nH]c2cc3c(NCc4ccccc4N4CCC(CO)CC4)ncnc3cc21 | -0.82
COc1cc2c(cc1OC)[C@H]1C[C@@H](O)[C@H](CC(C)C)CN1CC2 | -0.88
C=CCn1c(N[C@@H]2C[C@H](c3ccc(OCc4ccccc4)cc3)CN(C)C2)nc2cc[nH]c2c1=O | -0.88
CC(C)[C@H](NC(=O)[C@H](CCC(=O)O)NC(=O)[C@H](C)NC(=O)OC(C)(C)C)C(=O)N[C@H](C=O)CC(=O)O (Boc-AEVD-aldehyde) | -1.03
Cc1cnc(-c2ccccc2C(C)C)nc1NCc1ccc(-n2ccnn2)cc1 | 0.1
O=C(c1ccc2c(ccn2-c2ccc(F)cc2)c1)N1CC(N2CCN(C(=O)c3nccs3)CC2)C1 | -1.59
Cc1c(Nc2ccc(S(=O)(=O)N3CCN(C)CC3)cc2F)nc2ccc(-c3cnn(C4CC4)c3)cn2c1=O | 0.08
CC(=O)Nc1ccc(C(=O)Nc2ccc(F)cc2N)cc1 | -3.79
CCCCCCCCCCCCCCCCNNC(=O)c1cccs1 | -1.02
CCNC(=O)NCCSC[C@H]1O[C@@H](n2cnc3c(N)ncnc32)[C@H](O)[C@@H]1O | -0.36
CNc1cc(-c2cccc(Cl)c2Cl)nc(N)n1 | -0.04
CCNC(=O)/C=C/c1cccc(Br)c1 | -0.4
O=C(c1cc(Cc2n[nH]c(=O)c3ccccc23)ccc1F)N1CCN(C(=O)C2CC2)CC1 | -4.34
CCCOC(=O)N1CCN(C(=O)c2ccc3c(Cl)cc(-c4ccc(C5(N)CC5)cc4)nc3c2)C[C@H]1C | -1.68
CC(C)C[C@@H](C=O)NC(=O)[C@@H](NS(=O)(=O)c1ccc(F)cc1)C(C)C | -0.13
CC(C)NCC(O)COC(Cn1c2ccccc2c2ccccc21)Cn1c2ccccc2c2ccccc21 (centres undefined) | -5.02
COc1ccc(-c2c(-c3ccc(C#N)c(F)c3)nc(N3CCC(N)CC3)n(C)c2=O)cc1F | -0.33
Cc1noc2c1-c1ccccc1C(c1ccc(Cl)cc1)=N[C@H]2CC(N)=O | -0.25
Cc1ncc(Cl)cc1NCc1ccc(C(=O)N[C@@H](CC2CCCC2)C(=O)NC2CC2)s1 | 10.5
O=C(NO)c1cccc(C(=O)NCCc2ccccc2)c1 | -1.53

SMILES | ΔTm [°C]
N#Cc1c(N)[nH]c2cc(/C=C/c3cccc(F)c3)ccc12 | -0.5
O=C(O)CCNc1cc(N2CCc3ccccc3CC2)nc(-c2ccccn2)n1 | 0
CN1CCN(c2cc(C(=O)Nc3ncc(SCc4cccc(C(F)(F)F)c4)s3)ccn2)CC1 | 0
CC1=NN(c2ccc(C(=O)O)cc2)C(=O)/C1=C/c1ccc(-c2cc(C)c(C)cc2[N+](=O)[O-])o1 | 0.03
CC(C)(C)NS(=O)(=O)c1cccc2c(NC(=O)[C@H](Cc3ccccc3)NC(=O)C3CCCCC3)cccc12 | -0.2
CC(=O)N1CCC(c2ccc(C(=O)NC(=N)N)cc2C(F)(F)F)CC1 | -0.96
O=C(NO)c1cnc(NC2(c3ccccc3)CC2)nc1 | -0.05
CC(C)c1cnc(CSc2cnc(NC(=O)C3CCNCC3)s2)o1 | 7.03
O=C(O)CCNC(=S)NCCCC[C@H](NS(=O)(=O)c1cccc(F)c1)C(=O)N[C@@H](Cc1c[nH]c2ccccc12)C(=O)NC1CCC1 | -0.19
CNCC[C@@H](Oc1ccccc1C)c1ccccc1 | -0.38
CCN(C(=O)c1cc(F)ccc1Oc1cncnc1N1CC2(CCN(C[C@H]3CC[C@H](NS(=O)(=O)CC)CC3)CC2)C1)C(C)C | -0.74
Cc1ccc2c(c1)nc(/C=C/c1cccc3cccnc13)n2-c1cccc(OCCCN2CCN(C)CC2)c1 | -0.72
CN1Cc2c(Cl)cc(Cl)cc2[C@H](c2cccc(S(=O)(=O)NCCOCCOCCNC(=O)NCCCCNC(=O)NCCOCCOCCNS(=O)(=O)c3cccc([C@@H]4CN(C)Cc5c(Cl)cc(Cl)cc54)c3)c2)C1 | -1.54
C[C@H](NC(=O)[C@H](Cc1ccccc1)NC(=O)OCc1ccccc1)C(=O)CF | -0.61
Cc1cc(C)nc(SCC(=O)Nc2ncc(Cc3cccc(OCc4cn(Cc5ccccc5)nn4)c3)s2)n1 | -0.77
COC(=O)CC(NC(=O)C(C)NC(=O)C(NC(=O)C(CC(=O)OC)NC(=O)C(NC(=O)OCc1ccccc1)C(C)C)C(C)C)C(=O)CF (centres undefined) (Cbz-VD(OMe)VAD(OMe)-CH2F; configuration not given here) | 0.19
CC1C(C#N)=C(N)OC2=C1C(=O)CC(c1cccc3ccccc13)C2 (centres undefined) | 4.85
Cc1ccc(C(=O)Nc2ccc(S(=O)(=O)O)c3cc(S(=O)(=O)O)cc(S(=O)(=O)O)c23)cc1NC(=O)c1cccc(NC(=O)Nc2cccc(C(=O)Nc3cc(C(=O)Nc4ccc(S(=O)(=O)O)c5cc(S(=O)(=O)O)cc(S(=O)(=O)O)c45)ccc3C)c2)c1 | -0.55
CN1C[C@@H]2[C@H](C1)[C@H]2CN(Cc1ccc(F)c(Cl)c1)C(=O)c1cn(C)cn1 | 0.04
